Assay results taken from PubChem BioAssay AID1159580 (chemical genetic matrix, 2015).
Out of some 5,500 compounds screened, about 2,000 (36%) were called active. Roughly 18% stayed inconclusive and do not appear here. No stated cut-off is given here; in the data, active means normalized growth mostly below about 0.91 (no sharp cut-off); inconclusive means no clear call, values can overlap the other calls; inactive means mostly above about 0.92. Some of the results follow.

Test: chemical genetic growth profiling, strain panel (AID 1159580);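 further: tested at 20 µM; growth read once vehicle control cultures reached saturation at 30 °C; 1 = growth at the plate median or of vehicle wells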
Settings: S. cerevisiae deletion strains, growth OD

Measured: normalized growth

CC[C@H](C)C(=O)O[C@H]1CCC=C2C=C[C@H](C)C(CCC3C[C@@H](O)CC(=O)O3)[C@H]21 (stereo partly drawn)
inactive: locus YAL026C, strain drs2, stronger effect = lower value 1.02 | locus YAL030W, strain snc1, stronger effect = lower value 0.997 | locus YBL061C, strain skt5, stronger effect = lower value 1.01 | locus YBR009C, strain hhf1, stronger effect = lower value 1 | locus YBR021W, strain FUR4, stronger effect = lower value 0.958 | locus YBR023C, strain chs3, stronger effect = lower value 1.01 | locus YBR171W, strain sec66, stronger effect = lower value 1.02 | locus YBR229C, strain ROT2, stronger effect = lower value 0.983 | locus YBR231C, strain swc5, stronger effect = lower value 0.95 | locus YBR279W, strain paf1, stronger effect = lower value 1 | locus YCL011C, strain gbp2, stronger effect = lower value 1.01 | locus YCL016C, strain dcc1, stronger effect = lower value 0.997 | locus YCL029C, strain bik1, stronger effect = lower value 0.969 | locus YCL061C, strain MRC1, stronger effect = lower value 1 | locus YCL069W, strain vba3, stronger effect = lower value 1 | locus YCR088W, strain abp1, stronger effect = lower value 1.01 | locus YDL005C, strain med2, stronger effect = lower value 0.988 | locus YDL035C, strain GPR1, stronger effect = lower value 0.981 | locus YDL040C, strain nat1, stronger effect = lower value 1 | locus YDL074C, strain BRE1, stronger effect = lower value 0.957 | locus YDL101C, strain DUN1, stronger effect = lower value 0.989 | locus YDL134C, strain PPH21, stronger effect = lower value 1.01 | locus YDL185W, strain tfp1, stronger effect = lower value 0.978 | locus YDL192W, strain arf1, stronger effect = lower value 0.972 | locus YDR001C, strain nth1, stronger effect = lower value 1 | locus YDR069C, strain doa4, stronger effect = lower value 1.01 | locus YDR101C, strain arx1, stronger effect = lower value 0.974 | locus YDR150W, strain NUM1, stronger effect = lower value 0.997 | locus YDR159W, strain sac3, stronger effect = lower value 1.04 | locus YDR162C, strain NBP2, stronger effect = lower value 0.987 | locus YDR195W, strain ref2 1 | locus YDR297W, strain sur2, stronger effect = lower value 1 | locus YDR318W, strain mcm21, stronger effect = lower value 0.992 | locus YDR334W, strain swr1, stronger effect = lower value 0.997 | locus YDR335W, strain msn5, stronger effect = lower value 0.999 | locus YDR388W, stronger effect = lower value 0.981 | locus YDR392W, strain spt3, stronger effect = lower value 0.989 | locus YDR502C, strain sam2, stronger effect = lower value 1.02 | locus YEL003W, strain gim4, stronger effect = lower value 1.02 | locus YEL037C, strain rad23, stronger effect = lower value 1 | locus YEL061C, strain CIN8 (second series), stronger effect = lower value 0.999 | locus YEL061C, strain CIN8, stronger effect = lower value 0.99 | locus YER015W, strain faa2, stronger effect = lower value 1.01 | locus YER016W, strain bim1, stronger effect = lower value 0.999 | locus YER110C, stronger effect = lower value 0.968 | locus YER111C, strain swi4, stronger effect = lower value 0.995 | locus YER155C, strain BEM2 (second series), stronger effect = lower value 1.02 | locus YER155C, strain BEM2, stronger effect = lower value 0.967 | locus YER167W, strain BCK2, stronger effect = lower value 0.99 | locus YFR010W, strain ubp6, stronger effect = lower value 1.03 | locus YGL078C, strain dbp3, stronger effect = lower value 0.971 | locus YGL086W, strain mad1, stronger effect = lower value 0.956 | locus YGL167C, strain pmr1, stronger effect = lower value 0.996 | locus YGL173C, strain kem1, stronger effect = lower value 1.01 | locus YGL227W, strain vid30, stronger effect = lower value 1 | locus YGL240W, strain doc1, stronger effect = lower value 1.02 | locus YGL248W, strain PDE1, stronger effect = lower value 0.998 | locus YGL253W, strain hxk2, stronger effect = lower value 1.01 | locus YGR135W, strain pre9, stronger effect = lower value 1 | locus YGR252W, strain gcn5, stronger effect = lower value 1.03 | locus YHR013C, strain ard1, stronger effect = lower value 0.947 | locus YHR027C, strain rpn1, stronger effect = lower value 1.02 | locus YHR030C, strain SLT2, stronger effect = lower value 0.982 | locus YHR079C, strain IRE1 (second series), stronger effect = lower value 0.98 | locus YHR094C, strain hxt1, stronger effect = lower value 0.981 | locus YHR129C, strain ARP1, stronger effect = lower value 0.987 | locus YHR142W, strain chs7, stronger effect = lower value 1.01 | locus YHR200W, strain rpn10, stronger effect = lower value 0.978 | locus YIL066C, strain RNR3, stronger effect = lower value 0.989 | locus YIL073C, strain SPO22, stronger effect = lower value 0.975 | locus YIL125W, strain kgd1, stronger effect = lower value 0.99 | locus YIR030C, strain dcg1, stronger effect = lower value 0.981 | locus YJL092W, strain hpr5, stronger effect = lower value 1.01 | locus YJL095W, strain BCK1 (second series), stronger effect = lower value 1.01 | locus YJL095W, strain BCK1, stronger effect = lower value 1.03 | locus YJL115W, strain asf1, stronger effect = lower value 1 | locus YJL129C, strain trk1, stronger effect = lower value 1.04 | locus YJL134W, strain LCB3, stronger effect = lower value 0.977 | locus YJL154C, strain vps35, stronger effect = lower value 1 | locus YJL164C, strain tpk1, stronger effect = lower value 1.01 | locus YJL166W, strain qcr8, stronger effect = lower value 1.02 | locus YJL168C, strain set2, stronger effect = lower value 0.975 | locus YJL187C, strain SWE1 (second series), stronger effect = lower value 0.994 | locus YJL187C, strain SWE1, stronger effect = lower value 1 | locus YJR043C, strain POL32, stronger effect = lower value 0.978 | locus YKL068W, stronger effect = lower value 0.987 | locus YKL085W, strain MDH1 (second series), stronger effect = lower value 0.966 | locus YKL085W, strain MDH1, stronger effect = lower value 0.966 | locus YKL160W, strain elf1, stronger effect = lower value 1.01 | locus YKL190W, strain CNB1, stronger effect = lower value 0.993 | locus YKR001C, strain vps1, stronger effect = lower value 0.973 | locus YKR026C, strain gcn3, stronger effect = lower value 0.981 | locus YKR091W, strain srl3, stronger effect = lower value 1 | locus YLL001W, strain dnm1, stronger effect = lower value 1.01 | locus YLL026W, stronger effect = lower value 1.01 | locus YLL041C, strain sdh2, stronger effect = lower value 1 | locus YLR027C, strain aat2, stronger effect = lower value 1.01 | locus YLR039C, strain RIC1, stronger effect = lower value 1.15 | locus YLR058C, strain SHM2, stronger effect = lower value 0.989 | locus YLR102C, strain apc9, stronger effect = lower value 0.973 | locus YLR221C, strain rsa3, stronger effect = lower value 1.02 | locus YLR258W, strain gsy2, stronger effect = lower value 1.01 | locus YLR262C, strain YPT6, stronger effect = lower value 1.07 | locus YLR268W, strain sec22, stronger effect = lower value 0.954 | locus YLR320W, strain mms22, stronger effect = lower value 1.02 | locus YLR330W, strain CHS5, stronger effect = lower value 0.991 | locus YLR342W, strain FKS1 (second series), stronger effect = lower value 1.03 | locus YLR342W, strain FKS1, stronger effect = lower value 1.01 | locus YLR357W, strain rsc2, stronger effect = lower value 1.01 | locus YLR370C, strain arc18, stronger effect = lower value 1 | locus YLR371W, strain rom2, stronger effect = lower value 0.955 | locus YLR384C, strain iki3, stronger effect = lower value 1.01 | locus YLR418C, strain cdc73, stronger effect = lower value 1 | locus YML016C, strain PPZ1, stronger effect = lower value 0.999 | locus YML032C, strain rad52, stronger effect = lower value 1.03 | locus YML120C, strain ndi1, stronger effect = lower value 1.02 | locus YML124C, strain tub3, stronger effect = lower value 0.983 | locus YMR058W, strain fet3, stronger effect = lower value 1.01 | locus YMR078C, strain ctf18, stronger effect = lower value 0.997 | locus YMR125W, strain sto1, stronger effect = lower value 1.02 | locus YMR129W, stronger effect = lower value 1 | locus YMR205C, strain PFK2, stronger effect = lower value 1.01 | locus YMR223W, strain ubp8, stronger effect = lower value 0.995 | locus YMR231W, strain pep5, stronger effect = lower value 0.996 | locus YMR307W, strain GAS1, stronger effect = lower value 1.07 | locus YNL067W, strain RPL9B, stronger effect = lower value 1 | locus YNL071W, strain lat1, stronger effect = lower value 1 | locus YNL209W, strain ssb2, stronger effect = lower value 1.02 | locus YNL233W, strain BNI4, stronger effect = lower value 1.01 | locus YNL248C, strain rpa49, stronger effect = lower value 1.02 | locus YNL250W, strain rad50, stronger effect = lower value 0.977 | locus YNL271C, strain bni1, stronger effect = lower value 0.977 | locus YNL298W, strain CLA4, stronger effect = lower value 0.968 | locus YNL307C, strain MCK1, stronger effect = lower value 0.978 | locus YNL322C, strain KRE1 (second series), stronger effect = lower value 1.01 | locus YNL322C, strain KRE1, stronger effect = lower value 0.989 | locus YNR049C, strain mso1, stronger effect = lower value 1.01 | locus YNR052C, strain pop2, stronger effect = lower value 0.966 | locus YOL012C, strain htz1 0.865 | locus YOL147C, strain pex11, stronger effect = lower value 0.994 | locus YOR001W, strain rrp6, stronger effect = lower value 1.01 | locus YOR061W, strain CKA2, stronger effect = lower value 0.985 | locus YOR069W, strain VPS5, stronger effect = lower value 0.981 | locus YOR070C, strain gyp1, stronger effect = lower value 1.02 | locus YOR080W, strain dia2, stronger effect = lower value 1 | locus YOR083W, strain WHI5, stronger effect = lower value 1.01 | locus YOR106W, strain vam3, stronger effect = lower value 1.04 | locus YOR136W, strain idh2, stronger effect = lower value 0.977 | locus YOR144C, strain elg1, stronger effect = lower value 0.977 | locus YOR184W, strain ser1, stronger effect = lower value 0.957 | locus YOR265W, strain rbl2, stronger effect = lower value 1 | locus YOR270C, strain vph1, stronger effect = lower value 0.999 | locus YOR290C, strain snf2, stronger effect = lower value 0.991 | locus YOR316C, strain cot1, stronger effect = lower value 0.983 | locus YPL051W, strain arl3, stronger effect = lower value 1.02 | locus YPL078C, strain atp4, stronger effect = lower value 1.01 | locus YPL106C, strain sse1, stronger effect = lower value 1.06 | locus YPL240C, strain hsp82, stronger effect = lower value 1.01 | locus YPL241C, strain CIN2, stronger effect = lower value 0.981 | locus YPR119W, strain clb2, stronger effect = lower value 0.979 | locus YPR141C, strain kar3, stronger effect = lower value 0.963 | locus YPR163C, strain tif3, stronger effect = lower value 0.992 | locus YPR167C, strain met16, stronger effect = lower value 1 | strain wtn01, stronger effect = lower value 0.935
active: locus YAL021C, strain ccr4, stronger effect = lower value 0.894 | locus YDR137W, strain rgp1, stronger effect = lower value 1.39 [resistant] | locus YKL009W, strain mrt4, stronger effect = lower value 0.864 | locus YLR262C, strain YPT6 (second series), stronger effect = lower value 1.22 [resistant]
